The record followed here is PubChem BioAssay (NCATS).

Results filed as inconclusive are left out. Values without a mark were called inactive. Calls of active or inactive are those of the source. The call rests on the fitted dose curve; in most records, active means well fitted curve in the direction sought with a large enough effect; inconclusive means small, poorly fitted or top-dose-only effect, or another doubt; inactive means no such curve, though single readings can be large; an effect the other way counts as inactive or inconclusive.

The nature of experiment [1]: qHTS of pediatric cancer cell lines to identify multiple opportunities for drug repurposing: Primary screen for NB1643 cells (AID 1347099). Further: nearly all actives have a fitted effect of over 50% in size. Further: potency means the concentration at half of the fitted maximal effect. In a few lines:
(§1)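 Readout: CellTiter-Glo luminescence, 48 h treatment. Controls DMSO (neutral) and bortezomib 2.3 µM final (positive). Potency and efficacy taken from primary-screen concentration-response curves.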

The nature of experiment [2]: qHTS of pediatric cancer cell lines to identify multiple opportunities for drug repurposing: Primary screen for LAN-5 cells (AID 1347100). Further: potency means the concentration at half of the fitted maximal effect. In outline: (§2)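 Cells (500-1,000/well) rested 5 h, then received compounds for 48 h; metabolically active cells were measured by CellTiter-Glo luminescence. Final concentrations spanned up to 46 µM (MIPE, 11-point) or 0.59 nM-46 µM (NPC, 8-point) in primary screens, 11-point in follow-ups.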
For orientation: qHTS replaces the single test concentration by a dilution series.

Experiment [3] is described as follows: qHTS of pediatric cancer cell lines to identify multiple opportunities for drug repurposing: Primary screen for BT-12 cells (AID 1347101). Further: nearly all actives have a fitted effect of over 25% in size. Further: potency means the concentration at half of the fitted maximal effect. In outline:
as §2

Experiment [4] in a line: qHTS of pediatric cancer cell lines to identify multiple opportunities for drug repurposing: Primary screen for Rh18 cells (AID 1347102). Further: nearly all actives have a fitted effect of over 65% in size. Further: potency means the concentration at half of the fitted maximal effect. In a few lines: as §2
Experiment [5] in a line: qHTS of pediatric cancer cell lines to identify multiple opportunities for drug repurposing: Primary screen for control Hh wild type fibroblast cells (AID 1347106).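 Further: series mostly up to about 46 µM; a drop in luminescence marks cytotoxicity and a rise apparent proliferation; nearly all actives have a fitted effect of over 55% in size.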 In a few lines:
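Viability after 48 h compound treatment at 37C, 500-1,000 cells/well, read as ATP luminescence with CellTiter-Glo. Primary screens used 11-point (MIPE, 0.78 nM-46 µM) or 8-point (NPC, 0.59 nM-46 µM) final concentrations; follow-up screens used 11-point dilutions.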

The nature of experiment [6]: qHTS of pediatric cancer cell lines to identify multiple opportunities for drug repurposing: Primary screen for Rh30 cells (AID 1347107). Further: nearly all actives have a fitted effect of over 75% in size. Further: potency means the concentration at half of the fitted maximal effect. In a few lines: as §2
Experiment [7] can be described thus: qHTS of pediatric cancer cell lines to identify multiple opportunities for drug repurposing: Primary screen for OHS-50 cells (AID 1347103). Further: nearly all actives have a fitted effect of over 40% in size. Further: potency means the concentration at half of the fitted maximal effect. In a few lines: as §2
Experiment [8] can be described thus: qHTS of pediatric cancer cell lines to identify multiple opportunities for drug repurposing: Primary screen for RD cells (AID 1347104). Further: nearly all actives have a fitted effect of over 55% in size. Further: potency means the concentration at half of the fitted maximal effect. In outline: as §1
Experiment [9] can be described thus: qHTS of pediatric cancer cell lines to identify multiple opportunities for drug repurposing: Primary screen for MG 63 (6-TG R) cells (AID 1347105). Further: nearly all actives have a fitted effect of over 50% in size. Further: potency means the concentration at half of the fitted maximal effect. In outline:
as §1

A short description of experiment [10]: qHTS of pediatric cancer cell lines to identify multiple opportunities for drug repurposing: Primary screen for Rh41 cells (AID 1347108). Further: nearly all actives have a fitted effect of over 70% in size. Further: potency means the concentration at half of the fitted maximal effect. In outline:
as §1

For `CN(C)CCOc1cc(-c2cn[nH]c2)ccc1NC(=O)C1COc2ccccc2O1` (centres undefined), the Potency in experiment [1] is 9.35 µM (active). Moreover, the Potency entry in experiment [2], in experiment [3], in [4], in experiment [5] and in experiment [6] was “inactive” in each case.
Turning to `CC(C)(C)c1[nH]cnc1C=c1[nH]c(=O)c(=Cc2ccccc2)[nH]c1=O`, the Potency in [1] was 48.1 µM (active); in experiment [2] it was 0.001 µM (active); in [3] it was 0.0111 µM (active); in experiment [7] it was 35.2 µM (active); in experiment [8] it was 34 µM (active). In addition, the Potency result in [5] was “inactive”.
For the molecule `COc1cc(Nc2nc3ccccc3nc2NS(=O)(=O)c2ccc(NC(=O)c3ccc(C)c(OC)c3)cc2)cc(OC)c1`, the Potency result in experiment [1], in [2] and in [4] was “inactive” in each case.
On to `N#CC(c1ccc(Cl)cc1)c1c(Cl)cc(-n2ncc(=O)[nH]c2=O)cc1Cl` (centres undefined), for which the Potency was 18.7 µM (active) in experiment [1]; 7.43 µM (active) in experiment [2]; 21.7 µM (active) in [3]; 15.3 µM (active) in [7]; 14.8 µM (active) in experiment [9]. The Potency result in [5] was “inactive”.
For the molecule `CN[C@@H](C)[C@H]1[C@H](O)C[C@@]2(C)[C@@H]3CC[C@H]4C(C)(C)[C@@H](NC)CC[C@@]45C[C@@]35CC[C@]12C`, the Potency result in experiment [1], in experiment [2], in experiment [3], in experiment [4], in experiment [9] and in [5] was “inactive” each time. In addition, the Potency entry in experiment [6] and in experiment [10] was “inactive” throughout.
As to `C[C@]12C=CC(=O)C=C1CC[C@@H]1[C@@H]2[C@@H](O)C[C@@]2(C)[C@@H]1CC[C@]2(O)C(=O)CO`, the Potency entry in [1], in experiment [4], in experiment [7], in [8] and in [9] was “inactive” throughout. Besides, in experiment [2], the Potency was 23.5 µM (active).
`CC(C)=CCCC(C)=CCCC(C)=CCCC(C)=CCCC(C)=CCCC(C)=CCCC(C)=CCCC(C)=CCCC(C)=CCO`: the Potency result in [1], in experiment [2], in [3], in [7], in experiment [8] and in [9] was “inactive” in each case. The Potency result in experiment [6] and in experiment [10] was “inactive” throughout.
As to `CC[C@H](C=C[C@@H](C)[C@H]1CC[C@H]2[C@@H]3CC=C4C[C@@H](O)CC[C@]4(C)[C@@H]3CC[C@]12C)C(C)C`, the Potency entry in experiment [1], in experiment [2], in [3], in [4], in [6] and in [10] was “inactive” in each case.
For `NC(=O)c1noc([C@H](CCCC2CCCCC2)CC(=O)NO)n1`, the Potency in experiment [1] was 18.7 µM (active); in [2], 14.8 µM (active); in experiment [4], 13.2 µM (active); in [7], 7.69 µM (active); in experiment [6], 18.7 µM (active); in experiment [10], 14.8 µM (active). The Potency result in experiment [5] was “inactive”.
Turning to `O=C1Nc2ccc(I)cc2C1=Cc1cc(Br)c(O)c(Br)c1`, the Potency result in [1], in experiment [2], in experiment [3], in experiment [4], in experiment [9] and in [5] was “inactive” each time.
`CN(C)CCOc1ccc(C(=C(CCCl)c2ccccc2)c2ccccc2)cc1`: the Potency entry in experiment [1], in [2], in experiment [3], in [4], in experiment [9] and in experiment [5] was “inactive” in each case. Besides, the Potency entry in experiment [10] was “inactive”.
Consider `Cn1c(=O)c(-c2c(Cl)cccc2Cl)cc2cnc(Nc3cccc(C(=O)O)c3)nc21`, for which the Potency entry in experiment [1], in [2], in [3], in experiment [8], in experiment [5] and in experiment [6] was “inactive” in each case. Further, the Potency result in [10] is “inactive”.
Regarding `CN(C)CC[C@H](CSc1ccccc1)Nc1ccc(S(=O)(=O)NC(=O)c2ccc(N3CCN(Cc4ccccc4-c4ccc(Cl)cc4)CC3)cc2)cc1[N+](=O)[O-]`, the Potency was 0.0187 µM (active) in experiment [1]; 0.0209 µM (active) in experiment [2]; 0.187 µM (active) in experiment [4]; 6.85 µM (active) in experiment [7]; 5.9 µM (active) in [8]; 11.8 µM (active) in experiment [6]. For the same molecule, the Potency in experiment [10] is 11.8 µM (active). In experiment [5], the Potency entry was “inactive”.
As to `CC[C@H](C)n1cc(C)c2c(C(=O)NCc3c(C)cc(C)[nH]c3=O)cc(-c3ccc(N4CCNCC4)nc3)cc21`, the Potency was 1.66 µM (active) in experiment [1]; 23.5 µM (active) in [2]; 30.6 µM (active) in [3]; 4.69 µM (active) in experiment [8]; 23.5 µM (active) in [9]; 18.7 µM (active) in [10]. Further, the Potency entry in [5] was “inactive”.
For `C[C@@H]1CC=CC=CC=CC=C[C@@H](O[C@@H]2O[C@H](C)[C@@H](O)[C@H](N)[C@H]2O)C[C@@H]2O[C@](O)(C[C@@H](O)C[C@@H]3O[C@@H]3C=CC(=O)O1)C[C@H](O)[C@@H]2C(=O)O`, the Potency entry in experiment [1], in [2] and in [5] was “inactive” in each case. Also, the Potency in experiment [3] was 15.3 µM (active); in experiment [7] it was 9.68 µM (active).
Take `O=C(Nc1ccccc1)Nc1ccc(-c2ccc(C(=O)[C@H]3CCC[C@H]3C(=O)O)cc2)cc1`: the Potency result in [1], in experiment [2], in experiment [4] and in [5] was “inactive” in each case.
For `COc1c(C)cnc(Cn2cnc3c(Cl)nc(N)nc32)c1C`, the Potency in experiment [1] is 0.264 µM (active); in [2], 0.166 µM (active); in experiment [4], 0.332 µM (active); in experiment [7] it was 0.432 µM (active); in [10], 1.18 µM (active).
For the molecule `Cc1ccccc1C(C(=O)NC1CCCCC1)N(C(=O)CNc1ccc(C#N)cc1)c1cccc(F)c1` (centres undefined), the Potency result in experiment [1], in experiment [2], in experiment [4], in experiment [8], in experiment [9] and in experiment [5] was “inactive” in each case. Also, the Potency entry in experiment [10] is “inactive”.
As for `Cc1nn(Cc2ccccc2Cl)c(C)c1CN(C)CC(O)COc1ccc(Cl)cc1` (centres undefined), the Potency in experiment [1] was 14.8 µM (active); in experiment [2] it was 20.9 µM (active); in experiment [7], 24.3 µM (active); in [8] it was 33.2 µM (active); in [10], 18.7 µM (active). The Potency entry in experiment [5] is “inactive”.
Turning to `CN1CCC[C@H]1CCO[C@](C)(c1ccccc1)c1ccc(Cl)cc1`, the values for the Potency in experiment [1] and in experiment [8] were 20.9 µM (active) and 37.2 µM (active), respectively. For the same molecule, the Potency result in experiment [2], in [4], in experiment [9], in experiment [5] and in experiment [6] was “inactive” throughout.
`CC1(C)[C@H]2CC[C@]3(C)[C@@H](C(=O)C=C4[C@@H]5C[C@@](C)(C(=O)O)CC[C@]5(C)CC[C@]43C)[C@@]2(C)CC[C@@H]1O`: the Potency result in experiment [1], in [2], in experiment [4], in [8], in experiment [9] and in experiment [6] was “inactive” in each case. In experiment [10], the Potency result was “inactive”.
With `CCC=CC[C@H]1C(=O)CC[C@@H]1CC(=O)OC`, the Potency entry in experiment [1], in experiment [2], in [4], in [9], in [5] and in experiment [6] was “inactive” in each case. In addition, in [10], the Potency result is “inactive”.
